# Experimental data as given in publication PMC6602471.
# Over roughly 1,300 sequences, “log fluorescence intensity” has its median near 8.9; the highest 2% begin near 13. For the sample, the highest values were picked, then their nearest neighbours and some sequences at random.
# Biological target: T1, ELK1 (Homo sapiens, UniProt P19419 1-428)
# T1 sequence: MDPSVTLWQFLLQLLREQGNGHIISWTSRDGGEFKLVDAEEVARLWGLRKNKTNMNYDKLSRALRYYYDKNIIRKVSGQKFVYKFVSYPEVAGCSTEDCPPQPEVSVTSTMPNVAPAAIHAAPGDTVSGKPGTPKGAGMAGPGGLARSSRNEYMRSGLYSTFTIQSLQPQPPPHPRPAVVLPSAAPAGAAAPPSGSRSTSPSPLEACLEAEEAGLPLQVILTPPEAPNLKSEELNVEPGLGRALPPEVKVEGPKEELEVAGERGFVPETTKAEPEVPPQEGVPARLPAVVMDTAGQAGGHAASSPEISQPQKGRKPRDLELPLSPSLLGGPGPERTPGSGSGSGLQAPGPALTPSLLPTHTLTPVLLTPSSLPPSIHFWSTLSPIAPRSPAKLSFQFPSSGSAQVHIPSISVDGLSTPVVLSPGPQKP
# Assay: custom PBM; custom protein-binding microarray; buffer, salt, pH and temperature not stated; high values mean tight binding
# Settings: dsDNA, one strand shown
row,Sequence,binding signal
1,GGAAAAAGCCCCAGGGTAACACCGGAAGTGGGCTTAGTCTTGATTCGCTTGACGCTGCTG,10.8 log fluorescence intensity
2,CGGAAGTGTCGAAAACGTCGGATATCCGGTTCTTCTGTCTTGATTCGCTTGACGCTGCTG,12.4 log fluorescence intensity
3,TGTCGGGTAAGGGAATGTAGATCACGTGAATGACAAGTCTTGATTCGCTTGACGCTGCTG,8.94 log fluorescence intensity
4,CGGAAATGTCGTAAACGTCGGATATCCGGTTCTTCTGTCTTGATTCGCTTGACGCTGCTG,12.6 log fluorescence intensity
5,GGAATAAGGCCCAGGGTAACACCGGAAGTGGGCTTAGTCTTGATTCGCTTGACGCTGCTG,10.9 log fluorescence intensity
6,CAGCAGAGGACTTCTTCCCTGAAGCAATTGATAACCGTCTTGATTCGCTTGACGCTGCTG,8.97 log fluorescence intensity
7,CGGAAGTGTCGTAAAAGTCGGATATCCGGTTCTTCTGTCTTGATTCGCTTGACGCTGCTG,12.5 log fluorescence intensity
8,TAAGGGGAAGACGGTTGTGGTAGTTCCGGGTATTAAGTCTTGATTCGCTTGACGCTGCTG,11.3 log fluorescence intensity
9,CGGAAGTGTCGTAAACGTCAGATATCCGGTTCTTCTGTCTTGATTCGCTTGACGCTGCTG,11.2 log fluorescence intensity
10,GTGTATAGGATCCCATCCAACACACGTGTTACAATGGTCTTGATTCGCTTGACGCTGCTG,9.02 log fluorescence intensity
11,CTGGGACTTGACCCAACTCTGCCACGTGGGTCGTATGTCTTGATTCGCTTGACGCTGCTG,8.98 log fluorescence intensity
12,CGGTAGTGTCGTAAACGTCGGATATCCGGTTCTTCTGTCTTGATTCGCTTGACGCTGCTG,12.5 log fluorescence intensity
13,GCTGCTGCGGTGCATACCCCACCGGATGTGACTCCGGTCTTGATTCGCTTGACGCTGCTG,10.3 log fluorescence intensity
14,GACTAATTTCTGCCCTTATTCGCACGTGCCATAACAGTCTTGATTCGCTTGACGCTGCTG,8.95 log fluorescence intensity
15,CCCAATTTTTACAGTAATGTAGCACGCGTAACTCCTGTCTTGATTCGCTTGACGCTGCTG,8.98 log fluorescence intensity
16,TGTCGGGTAAGGGAATGTAGATCACGTGAATGATAAGTCTTGATTCGCTTGACGCTGCTG,9.11 log fluorescence intensity
17,GGAAAAAGACCCAGGGTAACACCGGAAGTGGGCTTAGTCTTGATTCGCTTGACGCTGCTG,11 log fluorescence intensity
18,TACTGACTAATATATGCGAATGCACATGAATAGACCGTCTTGATTCGCTTGACGCTGCTG,8.92 log fluorescence intensity
19,GATTAATTTCTGCCCTTATTCGCACGTGCCATACCAGTCTTGATTCGCTTGACGCTGCTG,8.97 log fluorescence intensity
20,GGGAAGTGTCGTAAACGTCGGATATCCGGTTCTTCTGTCTTGATTCGCTTGACGCTGCTG,12.6 log fluorescence intensity
21,GGAAAGAGGCCCAGGGTAACACCGGAAGTGGGCTTAGTCTTGATTCGCTTGACGCTGCTG,10.8 log fluorescence intensity
22,TACTGACTTATATATGCGAATGCACATGAATAGCCCGTCTTGATTCGCTTGACGCTGCTG,8.94 log fluorescence intensity
23,TAAAGGGAAGACGGTCGTGGTAGTTCCGGGTATTAAGTCTTGATTCGCTTGACGCTGCTG,11.3 log fluorescence intensity
